# Reference: the supplement of paper PMC10849652
# About 8,800 targets were measured; listed, in parts, are those with a hit and a random draw of the rest. About 0.5% of all pairs of compound and target were hits. Values without a mark were called inactive.
# What was measured:
# Test in all cases: log2 fold change, soluble protein after heating vs DMSO (PISA); higher = thermal stabilisation; K562 lysate, 10 uM; active = over 0.2 and 3.5 SD of the protein, either way, in both replicates (recomputed)
# [1] = compound: Cc1cn(-c2cc(NC(=O)c3ccc(C)c(Nc4nccc(-c5cccnc5)n4)c3)cc(C(F)(F)F)c2)cn1 [nilotinib]
# Method in brief: (§1)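 K562 pellets were dounce-homogenised in PBS pH 7.4 with 1 mM MgCl2, and the crude extract at 1 mg/mL protein was treated with 10 μM compound for 30 min. Aliquots were heated for 3 min across 48°C-58°C, pooled, and brought to 0.5% NP-40 at 4°C; soluble protein was the supernatant after 21,000xg for 90 min. Soluble protein was quantified by TMTpro 16plex LC-MS/MS with channel sums equalised, and reported as log2 fold change in thermal stability against DMSO controls, with values from duplicates.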
# [2] = compound: Cc1nc(Nc2n[nH]c3c2CN(C(=O)N[C@H](CN(C)C)c2ccccc2)C3(C)C)c2sccc2n1
# Method in brief: as §1
# [3] = compound: Cc1nc(Nc2ncc(C(=O)Nc3c(C)cccc3Cl)s2)cc(N2CCN(CCO)CC2)n1 [dasatinib]
# Method in brief: as §1
# [4] = compound: Cc1ncc(-c2ccnc(Nc3ccc(S(C)(=O)=O)cc3)n2)n1C(C)C
# Method in brief: as §1
# [5] = compound: Cn1cc(-c2ccc3c(c2)CCN3C(=O)Cc2cccc(C(F)(F)F)c2)c2c(N)ncnc21
# Method in brief: as §1
# [6] = compound: Cn1cc(CNCC2CCN(c3ncc(C(=O)NO)cn3)CC2)c2ccccc21 [quisinostat]
# Method in brief: as §1
# [7] = compound: Cn1cncc1[C@@](N)(c1ccc(Cl)cc1)c1ccc2c(c1)c(-c1cccc(Cl)c1)cc(=O)n2C [tipifarnib]
# Method in brief: as §1
# [8] = compound: NC(=O)Nc1cc(-c2cccc(F)c2)sc1C(=O)N[C@H]1CCCNC1
# Method in brief: as §1
# [9] = compound: NC(=O)c1cnc(N[C@@H]2CCCC[C@@H]2N)nc1Nc1cccc(-n2nccn2)c1
# Method in brief: as §1
# [10] = compound: NC1(c2ccc(-c3nc4ccn5c(=O)[nH]nc5c4cc3-c3ccccc3)cc2)CCC1
# Method in brief: as §1
# [11] = compound: NCC(=O)Nc1ccc(-n2nc(C(F)(F)F)cc2-c2ccc3c(ccc4ccccc43)c2)cc1
# Method in brief: as §1
# [12] = compound: O=C(CCCCCCC(=O)Nc1ccccc1)NO [vorinostat]
# Method in brief: as §1
# [13] = compound: O=C(O)c1ccc2c(c1)nc(Nc1cccc(Cl)c1)c1ccncc12 [silmitasertib]
# Method in brief: as §1
# [14] = compound: O=C1NC(=O)C(c2cnc3ccccn23)=C1c1cn2c3c(cc(F)cc13)CN(C(=O)N1CCCCC1)CC2
# Method in brief: as §1
# [15] = compound: c1cn2cc(-c3ccc4cn[nH]c4c3)nc(Nc3ccc(N4CCOCC4)cc3)c2n1 [entospletinib]
# Method in brief: as §1
# UniProt Q8N1F7, sequence (Q8N1F7 whole entry, looked up): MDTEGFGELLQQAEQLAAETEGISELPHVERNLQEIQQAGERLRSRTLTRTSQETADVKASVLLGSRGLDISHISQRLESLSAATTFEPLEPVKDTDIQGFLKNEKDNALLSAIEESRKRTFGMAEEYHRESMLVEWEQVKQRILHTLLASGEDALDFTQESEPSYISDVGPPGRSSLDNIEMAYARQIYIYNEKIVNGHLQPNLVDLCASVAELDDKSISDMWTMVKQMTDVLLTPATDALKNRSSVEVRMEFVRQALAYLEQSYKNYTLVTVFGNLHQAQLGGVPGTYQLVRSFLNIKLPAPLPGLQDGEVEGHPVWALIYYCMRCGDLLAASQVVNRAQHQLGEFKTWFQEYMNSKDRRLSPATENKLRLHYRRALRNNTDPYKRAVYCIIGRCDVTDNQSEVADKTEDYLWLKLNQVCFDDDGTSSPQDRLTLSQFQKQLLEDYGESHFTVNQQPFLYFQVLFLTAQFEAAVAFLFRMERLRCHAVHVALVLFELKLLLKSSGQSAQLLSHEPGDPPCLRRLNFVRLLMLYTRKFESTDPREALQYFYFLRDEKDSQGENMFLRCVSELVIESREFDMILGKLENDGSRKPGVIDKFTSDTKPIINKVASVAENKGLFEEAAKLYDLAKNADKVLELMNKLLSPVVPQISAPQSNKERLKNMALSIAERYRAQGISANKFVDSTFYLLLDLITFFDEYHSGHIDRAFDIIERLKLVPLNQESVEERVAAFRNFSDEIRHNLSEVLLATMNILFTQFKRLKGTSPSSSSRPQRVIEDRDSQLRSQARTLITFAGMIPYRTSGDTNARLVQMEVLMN
# UniProt Q9H4L5, sequence (Q9H4L5 whole entry, looked up): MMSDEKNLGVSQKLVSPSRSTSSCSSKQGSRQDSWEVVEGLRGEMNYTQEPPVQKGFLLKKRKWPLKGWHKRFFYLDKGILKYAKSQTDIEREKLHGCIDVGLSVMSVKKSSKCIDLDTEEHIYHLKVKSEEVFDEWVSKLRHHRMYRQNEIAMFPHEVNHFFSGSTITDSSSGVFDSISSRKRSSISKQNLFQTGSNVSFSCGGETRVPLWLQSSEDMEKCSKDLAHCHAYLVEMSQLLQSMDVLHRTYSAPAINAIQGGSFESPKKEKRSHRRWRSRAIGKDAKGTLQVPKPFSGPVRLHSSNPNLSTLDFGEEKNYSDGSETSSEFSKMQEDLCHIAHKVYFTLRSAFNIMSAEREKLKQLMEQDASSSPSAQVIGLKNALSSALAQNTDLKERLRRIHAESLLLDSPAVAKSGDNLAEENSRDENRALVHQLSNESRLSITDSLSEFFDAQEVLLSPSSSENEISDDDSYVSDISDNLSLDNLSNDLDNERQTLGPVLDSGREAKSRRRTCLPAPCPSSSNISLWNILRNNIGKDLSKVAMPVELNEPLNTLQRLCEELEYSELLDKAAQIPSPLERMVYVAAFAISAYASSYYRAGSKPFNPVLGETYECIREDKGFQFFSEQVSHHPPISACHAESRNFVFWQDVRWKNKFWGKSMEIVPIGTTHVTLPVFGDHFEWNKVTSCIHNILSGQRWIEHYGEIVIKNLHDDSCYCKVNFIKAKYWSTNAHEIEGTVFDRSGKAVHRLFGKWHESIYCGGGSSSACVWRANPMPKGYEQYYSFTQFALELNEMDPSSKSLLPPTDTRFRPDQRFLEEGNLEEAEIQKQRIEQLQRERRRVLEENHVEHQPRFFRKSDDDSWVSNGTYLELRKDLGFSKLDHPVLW
# UniProt Q4G0N4, sequence (Q4G0N4 whole entry, looked up): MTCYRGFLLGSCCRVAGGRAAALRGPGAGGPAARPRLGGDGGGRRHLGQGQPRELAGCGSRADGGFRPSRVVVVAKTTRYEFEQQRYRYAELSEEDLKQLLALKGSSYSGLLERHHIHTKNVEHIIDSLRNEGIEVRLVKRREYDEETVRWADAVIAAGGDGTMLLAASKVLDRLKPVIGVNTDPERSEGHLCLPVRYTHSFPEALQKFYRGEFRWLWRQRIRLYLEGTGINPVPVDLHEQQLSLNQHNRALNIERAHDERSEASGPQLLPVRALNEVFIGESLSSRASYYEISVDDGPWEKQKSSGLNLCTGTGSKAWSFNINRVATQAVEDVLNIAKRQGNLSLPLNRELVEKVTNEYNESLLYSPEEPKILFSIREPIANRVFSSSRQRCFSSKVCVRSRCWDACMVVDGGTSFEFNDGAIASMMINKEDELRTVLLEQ
# UniProt O75376, sequence (O75376 whole entry, looked up): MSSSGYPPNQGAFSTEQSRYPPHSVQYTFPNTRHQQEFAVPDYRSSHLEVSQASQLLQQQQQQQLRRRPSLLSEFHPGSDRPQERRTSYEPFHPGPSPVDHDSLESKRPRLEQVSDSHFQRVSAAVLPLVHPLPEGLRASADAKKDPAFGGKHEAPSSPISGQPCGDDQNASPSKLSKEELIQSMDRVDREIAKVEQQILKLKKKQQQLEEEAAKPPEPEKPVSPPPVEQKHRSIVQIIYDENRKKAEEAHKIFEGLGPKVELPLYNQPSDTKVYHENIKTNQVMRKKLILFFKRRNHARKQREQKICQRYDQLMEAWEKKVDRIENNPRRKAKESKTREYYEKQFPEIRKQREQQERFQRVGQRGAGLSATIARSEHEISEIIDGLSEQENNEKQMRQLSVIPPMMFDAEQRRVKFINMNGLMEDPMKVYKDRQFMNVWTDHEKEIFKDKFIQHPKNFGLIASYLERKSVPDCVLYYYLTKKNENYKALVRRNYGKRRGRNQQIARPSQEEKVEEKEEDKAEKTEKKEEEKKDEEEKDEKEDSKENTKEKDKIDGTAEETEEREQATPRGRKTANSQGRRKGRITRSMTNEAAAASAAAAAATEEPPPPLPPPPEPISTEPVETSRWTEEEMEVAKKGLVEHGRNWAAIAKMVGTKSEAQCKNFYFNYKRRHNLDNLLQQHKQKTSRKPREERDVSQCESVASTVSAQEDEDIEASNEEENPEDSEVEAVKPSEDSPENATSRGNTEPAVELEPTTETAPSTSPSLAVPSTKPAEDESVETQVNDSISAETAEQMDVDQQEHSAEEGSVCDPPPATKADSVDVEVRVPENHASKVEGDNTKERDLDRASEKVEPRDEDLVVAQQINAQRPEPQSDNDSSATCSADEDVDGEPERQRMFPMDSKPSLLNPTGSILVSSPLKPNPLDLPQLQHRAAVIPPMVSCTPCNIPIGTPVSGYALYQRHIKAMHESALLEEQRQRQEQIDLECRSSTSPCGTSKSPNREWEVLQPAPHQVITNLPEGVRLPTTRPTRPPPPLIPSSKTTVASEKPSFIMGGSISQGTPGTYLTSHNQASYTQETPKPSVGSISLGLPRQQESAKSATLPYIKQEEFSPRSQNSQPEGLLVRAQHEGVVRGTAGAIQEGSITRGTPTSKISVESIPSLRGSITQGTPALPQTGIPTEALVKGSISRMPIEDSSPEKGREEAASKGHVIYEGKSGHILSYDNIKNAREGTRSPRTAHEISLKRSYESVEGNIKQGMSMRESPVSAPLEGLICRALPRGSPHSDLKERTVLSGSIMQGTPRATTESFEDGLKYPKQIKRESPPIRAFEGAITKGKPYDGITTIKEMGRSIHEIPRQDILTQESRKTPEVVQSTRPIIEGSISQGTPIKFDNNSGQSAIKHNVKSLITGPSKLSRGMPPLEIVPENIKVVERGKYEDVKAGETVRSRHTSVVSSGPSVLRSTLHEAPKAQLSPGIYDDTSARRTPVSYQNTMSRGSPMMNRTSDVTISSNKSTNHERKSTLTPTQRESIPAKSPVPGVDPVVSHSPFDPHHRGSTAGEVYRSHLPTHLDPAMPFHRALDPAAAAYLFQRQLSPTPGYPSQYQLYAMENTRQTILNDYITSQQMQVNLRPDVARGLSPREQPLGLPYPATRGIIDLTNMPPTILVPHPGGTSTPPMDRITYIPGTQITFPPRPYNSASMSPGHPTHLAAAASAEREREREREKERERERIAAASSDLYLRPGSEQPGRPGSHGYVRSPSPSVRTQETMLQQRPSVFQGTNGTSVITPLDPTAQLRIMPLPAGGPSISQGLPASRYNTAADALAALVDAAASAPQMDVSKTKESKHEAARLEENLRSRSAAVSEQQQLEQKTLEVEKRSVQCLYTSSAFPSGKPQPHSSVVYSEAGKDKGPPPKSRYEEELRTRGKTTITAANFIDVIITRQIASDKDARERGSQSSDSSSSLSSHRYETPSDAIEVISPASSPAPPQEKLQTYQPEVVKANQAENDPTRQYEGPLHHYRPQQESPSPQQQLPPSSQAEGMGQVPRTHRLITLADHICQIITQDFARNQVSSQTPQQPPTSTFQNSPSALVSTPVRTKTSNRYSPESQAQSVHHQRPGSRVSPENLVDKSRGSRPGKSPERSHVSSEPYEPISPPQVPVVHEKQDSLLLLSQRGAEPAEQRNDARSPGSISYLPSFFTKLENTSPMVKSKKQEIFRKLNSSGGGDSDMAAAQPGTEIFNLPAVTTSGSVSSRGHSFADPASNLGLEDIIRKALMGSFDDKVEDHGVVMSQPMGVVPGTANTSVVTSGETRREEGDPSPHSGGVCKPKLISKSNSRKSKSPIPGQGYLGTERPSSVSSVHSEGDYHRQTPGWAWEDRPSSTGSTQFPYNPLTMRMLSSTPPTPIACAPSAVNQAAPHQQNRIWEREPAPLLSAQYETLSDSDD
# UniProt P30419, sequence (P30419 whole entry, looked up): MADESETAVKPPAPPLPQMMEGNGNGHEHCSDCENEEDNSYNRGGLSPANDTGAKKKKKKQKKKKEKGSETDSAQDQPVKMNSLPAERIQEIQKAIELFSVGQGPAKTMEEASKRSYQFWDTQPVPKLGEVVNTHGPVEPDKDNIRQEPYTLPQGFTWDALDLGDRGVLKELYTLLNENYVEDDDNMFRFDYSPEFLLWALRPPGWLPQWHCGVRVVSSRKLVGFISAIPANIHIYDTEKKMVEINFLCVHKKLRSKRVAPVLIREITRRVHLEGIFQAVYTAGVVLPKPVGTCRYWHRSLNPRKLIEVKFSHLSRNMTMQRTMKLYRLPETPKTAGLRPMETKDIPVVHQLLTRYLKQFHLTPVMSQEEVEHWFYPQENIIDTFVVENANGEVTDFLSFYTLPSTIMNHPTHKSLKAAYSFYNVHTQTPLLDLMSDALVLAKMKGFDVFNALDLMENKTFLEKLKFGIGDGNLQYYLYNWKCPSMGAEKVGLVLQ
Target,log2 fold change [1],log2 fold change [2],log2 fold change [3],log2 fold change [4],log2 fold change [5],log2 fold change [6],log2 fold change [7],log2 fold change [8],log2 fold change [9],log2 fold change [10],log2 fold change [11],log2 fold change [12],log2 fold change [13],log2 fold change [14],log2 fold change [15]
MRPL53 (UniProt Q96EL3),-0.04,0.026,-0.018,0.015,0.06,0.02,-0.034,-0.041,-0.006,0.031,-0.052,-0.119,0.042,-0.024,0.033
OSBP (UniProt P22059),-0.073,0.005,-0.221 (active),-0.015,-0.011,0,0.042,0.012,0.031,0.04,0.041,0.108,-0.121,-0.015,-0.1
PAGE2B (UniProt Q5JRK9),0.036,-0.007,0.032,0.062,-0.016,0.001,0.026,0.041,-0.018,0.164,0.057,0.474 (active),-0.001,0.02,0.017
OLA1 (UniProt Q9NTK5),0.001,-0.009,-0.023,0.006,0.018,-0.008,0.018,0.022,-0.006,0.025,0.03,-0.31 (active),0.041,0.004,0.043
NNMT (UniProt P40261),-0.044,-0.01,0.058,0.03,0.003,-0.145,-0.008,0.004,0.035,-0.033,0.014,-0.104,0.014,0.03,-0.004
MRPS12 (UniProt O15235),-0.026,0.061,-0.104,-0.041,-0.007,-0.051,-0.012,0.01,0.018,0.063,-0.005,-0.35 (active),-0.011,-0.013,-0.046
NMT1 (UniProt P30419),-0.037,0.044,0.058,-0.016,-0.022,-0.065,0.001,0.007,-0.005,-0.057,-0.35 (active),0.028,-0.03,-0.036,0.034
NUMB (UniProt P49757),-0.03,-0.024,-0.072,-0.008,0.001,-0.02,0.001,-0.029,-0.026,0.003,0,-0.315 (active),-0.014,-0.066,0
MYCBP (UniProt Q99417),-0.034,0.041,0.019,0.055,-0.011,-0.058,-0.011,-0.038,-0.02,0.029,0.006,0.113,-0.015,-0.025,-0.075
MSH2 (UniProt P43246),-0.005,-0.008,-0.038,-0.01,0.01,-0.08,0.004,0.046,0.016,-0.017,0.006,-0.287 (active),0.027,-0.022,0.034
NPM3 (UniProt O75607),-0.039,-0.012,0.065,0.049,0.024,-0.024,-0.027,0.019,0.03,-0.029,-0.049,-0.012,0.021,-0.019,-0.037
NCOR1 (UniProt O75376),0.006,0.012,-0.031,-0.019,0.008,-0.064,-0.046,0.021,0.029,0.003,0.021,-0.239 (active),-0.035,0.014,-0.01
NTMT1 (UniProt Q9BV86),-0.033,-0.026,-0.053,0.002,0.047,-0.051,0.012,0.07,-0.049,-0.002,0.008,-0.366 (active),0.026,0.01,0.049
NIPSNAP3A (UniProt Q9UFN0),0.001,0.016,0.028,0.008,-0.054,-0.053,0.015,0.007,-0.052,-0.025,0.03,0.136,-0.061,0.017,-0.021
NCAPD3 (UniProt P42695),0.005,-0.022,-0.041,0.005,0.005,-0.06,0.005,0.078,-0.014,-0.028,-0.005,-0.562 (active),0.034,-0.022,-0.007
NFAT5 isoform 5 (UniProt O94916),-0.012,-0.07,0.008,0.046,-0.014,-0.172,-0.032,0.031,0.018,0.039,0.033,-0.026,0.037,0.016,-0.061
MTA3 (UniProt Q9BTC8),0.034,-0.059,-0.005,-0.019,-0.017,-0.061,0.009,0.03,0.005,-0.047,0.021,-0.278 (active),-0.017,-0.021,0.012
NCAPG2 (UniProt Q86XI2),-0.002,-0.035,-0.078,-0.024,-0.015,-0.092,0.003,0.061,0.045,-0.031,0.002,-0.598 (active),0.015,-0.016,0.009

Target,log2 fold change [1],log2 fold change [2],log2 fold change [3],log2 fold change [4],log2 fold change [5],log2 fold change [6],log2 fold change [7],log2 fold change [8],log2 fold change [9],log2 fold change [10],log2 fold change [11],log2 fold change [12],log2 fold change [13],log2 fold change [14],log2 fold change [15]
NMRAL1 (UniProt Q9HBL8),-0.017,0.004,-0.035,-0.005,-0.039,0.025,0.01,-0.021,0.012,0.045,-0.023,-0.009,0.047,-0.04,0.012
NUP205 (UniProt Q92621),-0.014,0.004,-0.04,0.008,0.04,-0.041,-0.027,0.052,0.047,-0.012,0.003,-0.335 (active),0.037,0.001,0.005
OGFOD2 (UniProt Q6N063),-0.002,0.005,0.006,0.063,0.048,0.031,0.026,0.049,-0.017,0.049,0.023,-0.075,0.038,0.022,-0.001
MTHFD1L (UniProt B7ZM99),-0.017,0.028,-0.061,0.002,0.046,-0.055,-0.01,0.074,0.019,-0.017,0.031,-0.408 (active),0.07,0.045,-0.02
MRPS18A isoform 2 (UniProt Q9NVS2),0.031,-0.022,-0.054,-0.033,0.006,-0.012,-0.026,0.036,0.014,-0.065,0.008,0.021,0.048,0.019,-0.052
PARD3 (UniProt Q8TEW0),-0.114,-0.109,0.021,-0.031,0.024,-0.002,0.121,0.029,0.199,0.105,-0.071,-0.314,-0.118,-0.081,-0.003
NAP1L5 (UniProt Q96NT1),-0.008,-0.053,0.024,0.045,0.01,0.068,0.054,-0.05,-0.049,0.005,0.023,0.059,0.033,-0.049,0.071
NCAPH (UniProt Q15003),-0.033,0,-0.03,-0.017,-0.017,0.005,0.023,0.013,0.006,-0.017,-0.031,-0.33 (active),0.009,-0.01,-0.004
NOSTRIN (UniProt Q8IVI9),-0.015,-0.02,-0.022,0.03,0.01,-0.031,-0.008,0.01,-0.018,0.064,-0.083,-0.27 (active),0.028,0.019,0.018
OSBPL3 isoform 2 (UniProt Q9H4L5),0.085,-0.048,-0.191,-0.026,0.024,-0.051,-0.02,0.003,0.017,-0.151,-0.087,-0.36 (active),0.402 (active),0.062,0.052
MYCBP2 (UniProt O75592),0.028,-0.013,-0.038,-0.013,0.015,-0.116,-0.008,0.019,0.012,-0.013,0.031,-0.223 (active),-0.002,0.007,-0.002
NADK2 (UniProt Q4G0N4),0.022,0.002,-0.016,-0.008,-0.022,0.017,0.008,-0.032,0.029,0.03,-0.002,-0.106,0.044,0.003,-0.001
NNT (UniProt Q13423),-0.017,0.001,0.003,0.002,0.002,0.01,0.009,-0.021,0.002,0.001,0.02,0.023,-0.001,-0.036,-0.01
PAN2 isoform 2 (UniProt Q504Q3),0.072,0.013,-0.012,0.046,0.079,-0.036,-0.049,0.056,0.02,-0.028,0.11,-0.097,0.038,-0.056,0.038
NAA35 (UniProt Q5VZE5),-0.019,0.014,-0.005,0.009,0.01,-0.075,0.034,0.001,-0.035,0.016,-0.04,-0.308 (active),0.017,0.004,0.028
NUP93 (UniProt Q8N1F7),-0.02,0.001,-0.098,-0.006,0.031,0.037,-0.04,0.021,0.018,-0.005,-0.011,-0.242 (active),0.067,0.015,0.022
OAT (UniProt P04181),0.012,-0.038,-0.033,0.003,-0.012,-0.002,0.024,-0.01,0.019,-0.018,0.053,0.168,-0.006,0.042,0.029
NEDD8 (UniProt Q15843),0.004,-0.073,0.027,0.103,-0.034,0.034,0.066,-0.038,-0.057,0.018,-0.033,0.195,-0.12,0.038,-0.082
